# Laboratory results from PMC3218832.
# Legend:
# Assay in all cases: protein binding microarray; high values mean tight binding
# Settings in all cases: dsDNA, one strand shown
# [1] = biological target: RELARELA (p65 homodimer) (Homo sapiens, UniProt Q04206 1-307)
# [2] = biological target: p50p50 homodimer (Homo sapiens, UniProt P19838 7-356)
# [3] = biological target: T1, p52p52 homodimer (Homo sapiens, UniProt Q00653 4-332)
# T1 sequence: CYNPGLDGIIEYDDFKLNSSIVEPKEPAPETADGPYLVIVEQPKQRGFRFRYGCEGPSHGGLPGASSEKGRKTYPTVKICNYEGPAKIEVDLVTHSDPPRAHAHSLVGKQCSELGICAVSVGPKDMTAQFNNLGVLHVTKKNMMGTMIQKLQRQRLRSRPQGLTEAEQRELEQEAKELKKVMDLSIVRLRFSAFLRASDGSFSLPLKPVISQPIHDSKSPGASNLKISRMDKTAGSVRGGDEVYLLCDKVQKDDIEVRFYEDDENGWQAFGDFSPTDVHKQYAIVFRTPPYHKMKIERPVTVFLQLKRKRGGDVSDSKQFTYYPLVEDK
# [4] = biological target: RELA (p65) subunit of heterodimer;p50 subunit (Homo sapiens;Homo sapiens, UniProt Q04206;P19838 1-307;7-356)
# Chain of RELA (p65) subunit of heterodimer;p50 subunit (Q04206 1-307, chain 1 of 2): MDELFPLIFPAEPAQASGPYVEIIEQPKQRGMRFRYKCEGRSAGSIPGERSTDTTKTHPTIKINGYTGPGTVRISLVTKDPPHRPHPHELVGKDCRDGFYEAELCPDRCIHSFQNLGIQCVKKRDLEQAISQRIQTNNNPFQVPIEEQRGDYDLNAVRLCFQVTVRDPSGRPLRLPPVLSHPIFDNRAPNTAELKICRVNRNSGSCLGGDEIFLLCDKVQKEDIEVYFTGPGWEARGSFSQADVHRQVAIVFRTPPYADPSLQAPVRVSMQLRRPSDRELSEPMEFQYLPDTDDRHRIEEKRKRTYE
# Chain of RELA (p65) subunit of heterodimer;p50 subunit (P19838 7-356, chain 2 of 2): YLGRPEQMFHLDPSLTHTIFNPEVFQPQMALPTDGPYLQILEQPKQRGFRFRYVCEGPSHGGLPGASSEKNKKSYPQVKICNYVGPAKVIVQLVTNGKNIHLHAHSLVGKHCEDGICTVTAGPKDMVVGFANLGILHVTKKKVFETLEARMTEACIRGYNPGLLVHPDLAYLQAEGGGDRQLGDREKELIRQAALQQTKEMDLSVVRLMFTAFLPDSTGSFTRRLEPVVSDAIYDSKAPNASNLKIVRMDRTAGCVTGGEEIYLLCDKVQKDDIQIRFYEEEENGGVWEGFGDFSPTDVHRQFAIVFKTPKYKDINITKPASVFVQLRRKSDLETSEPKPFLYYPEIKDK
# [5] = biological target: RELA (p65) subunit of heterodimer;p52 subunit (Homo sapiens;Homo sapiens, UniProt Q04206;Q00653 1-307;4-332)
# [6] = biological target: RELB subunit;p50 subunit (Homo sapiens;Homo sapiens, UniProt Q01201;P19838 120-401;7-356)
# [7] = biological target: T2, RELB subunit;p52 subunit (Homo sapiens;Homo sapiens, UniProt Q01201;Q00653 120-401;4-332)
# T2 sequence 1: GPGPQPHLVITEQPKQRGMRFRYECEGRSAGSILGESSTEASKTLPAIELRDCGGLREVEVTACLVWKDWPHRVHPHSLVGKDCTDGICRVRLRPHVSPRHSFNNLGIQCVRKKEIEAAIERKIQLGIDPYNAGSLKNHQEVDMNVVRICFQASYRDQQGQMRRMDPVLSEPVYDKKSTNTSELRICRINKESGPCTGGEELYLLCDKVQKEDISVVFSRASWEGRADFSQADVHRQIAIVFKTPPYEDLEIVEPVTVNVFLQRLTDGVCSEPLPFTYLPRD
# T2 sequence 2: T1 sequence
# [8] = biological target: C-Rel subunit;p50 subunit (Homo sapiens;Homo sapiens, UniProt Q04864;P19838 1-285;7-356)
# [9] = biological target: T3, C-Rel subunit;p52 subunit (Homo sapiens;Homo sapiens, UniProt Q04864;Q00653 1-285;4-332)
# T3 sequence 1: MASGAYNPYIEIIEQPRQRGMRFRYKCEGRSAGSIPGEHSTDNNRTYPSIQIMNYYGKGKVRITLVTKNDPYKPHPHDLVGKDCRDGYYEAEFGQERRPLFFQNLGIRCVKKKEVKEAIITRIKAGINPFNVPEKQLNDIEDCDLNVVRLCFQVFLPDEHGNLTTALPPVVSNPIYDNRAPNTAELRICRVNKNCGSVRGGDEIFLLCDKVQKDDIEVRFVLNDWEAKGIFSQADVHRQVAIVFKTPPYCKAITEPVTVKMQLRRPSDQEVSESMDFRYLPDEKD
# T3 sequence 2: T1 sequence
# Chain of p50p50 homodimer (P19838 7-356): as the sequence (P19838 7-356, chain 2 of 2) above
# Chain of RELARELA (p65 homodimer) (Q04206 1-307): as the sequence (Q04206 1-307, chain 1 of 2) above
Sequence,binding signal [1] [z-score],binding signal [2] [z-score],binding signal [3] [z-score],binding signal [4] [z-score],binding signal [5] [z-score],binding signal [6] [z-score],binding signal [7] [z-score],binding signal [8] [z-score],binding signal [9] [z-score]
CAGAATCTCCC,0.546,0.713,-0.063,0.636,0.291,0.641,0.396,0.223,0.378
GGATATCTCCC,0.156,0.192,0.0332,0.149,0.0232,0.028,-0.143,-0.122,-0.036
CGGTTCATCCT,-0.997,-1.12,-0.513,-0.88,-0.9,-0.96,-0.765,-1.41,-1.01
AGGTTTGTCCC,1.29,0.56,0.82,0.878,0.918,0.602,0.621,0.937,0.735
AAGGGACCCCC,-0.529,0.964,0.927,0.806,0.93,0.75,0.929,0.681,0.75
CGAGTTATCCT,-0.476,-1.24,-0.637,-1.02,-0.873,-1.13,-0.889,-1.27,-0.871
CGGTGGTTCCT,0.0744,0.731,1.05,0.41,0.701,0.293,0.552,-0.0201,0.719
GAAAGCTCCCC,-0.0663,0.67,0.244,0.536,0.231,0.445,0.294,0.317,0.189
AGAATTGCCCT,0.531,-0.747,-0.409,0.222,-0.0792,-0.516,-0.558,-0.0961,0.0532
CGAAAAATCCT,0.627,-0.702,-0.361,-0.584,-0.435,-0.775,-0.584,-0.32,-0.29
GAGTGCGCCCC,-0.402,-0.17,-0.0852,-0.178,0.0378,-0.305,-0.0411,-0.0592,-0.0203
CAGGAAACCCC,2.37,1.03,1.38,1.38,1.31,0.925,1.39,1.04,1.76
AGGTAGGCCCT,-0.932,-0.756,-0.535,-0.978,-0.63,-0.647,-0.561,-1.13,-0.598
CGAGGAATCCT,-0.235,-1.18,-0.504,-0.879,-0.8,-1.08,-0.975,-0.824,-0.613
CAGTAATTCCC,2.18,0.948,0.804,1.12,0.865,0.722,0.71,1.31,1.05
GGAGTGGCCCT,-0.154,-1.1,-0.562,-0.155,-0.329,-0.631,-0.334,-0.305,-0.0519
CGGTTTACCCC,0.939,0.564,0.746,0.807,1.01,0.667,1.16,1.04,1.04
GAGAAACCCCC,1.35,1.41,2.15,2.14,2,1.98,2.04,1.45,2.14
CGGTTATCCCT,0.134,0.215,0.38,0.0537,0.272,0.229,0.321,0.223,0.381
CAAGTTGTCCC,0.644,0.614,0.469,0.421,0.267,0.826,0.446,0.778,0.251

Sequence,binding signal [1] [z-score],binding signal [2] [z-score],binding signal [3] [z-score],binding signal [4] [z-score],binding signal [5] [z-score],binding signal [6] [z-score],binding signal [7] [z-score],binding signal [8] [z-score],binding signal [9] [z-score]
AGAATTGTCCC,0.95,0.906,0.873,0.803,0.85,0.82,0.675,0.87,0.604
GAATGAGCCCT,-1.06,-1.39,-0.606,-0.778,-0.989,-1.17,-0.969,-1.55,-1.02
GAGGATTCCCC,2,1.1,2.67,2.18,2.19,2.43,2.09,1.54,2.11
AGGAATGCCCT,1.19,-0.455,-0.376,-0.147,-0.196,-0.674,-0.494,-0.208,0.0938
CAGAAGATCCT,-1.03,-2.16,-0.765,-1.33,-1.13,-1.3,-1.12,-1.5,-1.07
AAATGAGTCCT,-0.142,-1.04,-0.602,-0.991,-0.866,-0.889,-0.596,-1.08,-0.769
AAGGGGGCCCC,-0.0322,0.728,0.786,0.441,0.981,0.694,1.04,0.532,0.709
CGGGGTCTCCT,-0.0145,0.0717,0.00961,-0.308,-0.191,-0.332,-0.207,-0.336,0.0688
GAGTTGGCCCT,-0.84,-1.24,-0.495,-0.546,-0.734,-0.243,-0.397,-0.778,-0.623
GGAAGCCTCCC,-0.446,-1.14,-0.595,-0.524,-0.721,-0.789,-0.717,-0.888,-0.726
GGGTGTTTCCT,1.42,0.575,1.06,0.736,0.987,0.102,1.16,0.695,1.43
GAAGGAGTCCT,-0.288,-1.55,-0.648,-0.892,-0.934,-0.985,-0.808,-1.08,-0.746
AAGAATCCCCC,1.26,1.57,2.41,2.44,2.16,2.64,2.41,1.79,1.99
GGGTGCTCCCT,-0.519,0.136,0.0774,-0.166,0.115,-0.21,-0.168,-0.0364,0.178
CAAAACACCCC,0.0833,0.707,0.313,0.534,0.701,0.488,1.03,0.611,0.701
AGAATCCCCCC,1.06,1.63,2.16,2.66,2.29,2.64,2.51,1.9,2.21
GAAGGCGTCCC,-0.376,-0.0302,-0.0163,-0.134,-0.134,0.147,0.216,-0.0533,-0.265
GAAGTGTCCCT,-0.0315,0.834,0.946,0.67,1.04,1.07,1.37,0.382,0.65
GAGTGTACCCC,0.11,-0.176,-0.057,0.0359,0.0373,0.15,0.337,0.0895,0.24
AAATTGTCCCT,0.833,1.43,1.92,1.28,1.26,1.61,1.7,1.14,1.11

Sequence,binding signal [1] [z-score],binding signal [2] [z-score],binding signal [3] [z-score],binding signal [4] [z-score],binding signal [5] [z-score],binding signal [6] [z-score],binding signal [7] [z-score],binding signal [8] [z-score],binding signal [9] [z-score]
CGGAGTATCCC,0.97,-0.805,-0.256,0.294,-0.0559,-0.605,-0.711,-0.0452,-0.0756
CGATGCTCCCC,0.0266,-0.0437,-0.125,-0.0461,-0.196,0.111,0.0431,0.0174,-0.273
AAAGGAACCCC,-0.25,0.367,0.122,0.18,0.127,0.118,0.351,0.41,0.175
GAATATTCCCT,1.37,1.19,1.3,1.24,1.28,1.04,1.2,0.882,1.16
GAGTGGATCCT,-0.466,-1.11,-0.663,-0.846,-1,-1.04,-0.919,-1.49,-0.92
CGAGTGACCCT,-1.21,-1.33,-0.545,-0.827,-0.906,-0.855,-0.722,-1.34,-0.744
CAGGACTTCCT,-0.0226,-0.664,-0.608,-0.403,-0.542,-0.897,-0.842,-0.448,-0.475
AGATTCCTCCC,0.213,-0.426,-0.138,-0.135,-0.146,-0.305,-0.191,0.176,-0.118
CAATTGCTCCC,-0.396,-0.852,-0.46,-0.685,-0.589,-0.487,-0.531,-0.849,-0.604
CGAAATCCCCC,1.7,1.64,2.27,2.33,2.13,2.58,2.42,1.83,2.36
CGAAGGACCCT,-1.31,-1.42,-0.622,-0.948,-0.812,-0.928,-0.721,-1.47,-0.87
AAGGAGCTCCC,-0.693,-0.999,-0.562,-0.64,-0.893,-0.741,-0.874,-0.927,-0.843
GAAAGTGCCCC,0.518,0.277,0.105,0.655,0.365,0.443,0.479,0.607,0.511
GGGAACCCCCC,2.47,1.16,3.03,2.69,2.78,2.09,2.68,2.19,2.96
GAATTGTTCCT,0.0616,-1.38,-0.497,-0.672,-0.721,-1.09,-0.587,-0.937,-0.574
AAAGAAGTCCT,-0.118,-0.972,-0.456,-0.815,-0.873,-0.926,-0.875,-0.558,-0.645
GAAATTGCCCT,0.612,-0.312,-0.333,0.0283,-0.203,-0.547,-0.476,0.175,-0.0915
GAGATTACCCT,0.00649,0.801,0.46,0.604,0.372,0.519,0.477,0.426,0.377
CGGTATCCCCC,0.855,1.13,2.07,1.69,1.56,1.33,1.65,1.23,1.71
CAAGGATTCCC,1.01,0.585,0.314,0.704,0.382,0.457,0.419,0.93,0.576
